Hit rate of the full screen: of about 1,600 compounds, about 25 (2%) were called active. Entries that show only a call come without a potency. Another 7% or so got no clear call; they are omitted. Calls come from the whole dose curve; as a rule, active = well fitted inhibition curve with a large enough effect; inconclusive = small, poorly fitted or top-dose-only effect, or effect the other way; inactive = no such curve, though single readings can be large or run the other way. The full list was thinned out, with actives kept by preference.
Potency is the fitted concentration of half-maximal effect.

Sequence of Runt-related transcription factor 1 (Homo sapiens) + Core-binding factor subunit beta (Homo sapiens) (Q01196 whole entry, looked up): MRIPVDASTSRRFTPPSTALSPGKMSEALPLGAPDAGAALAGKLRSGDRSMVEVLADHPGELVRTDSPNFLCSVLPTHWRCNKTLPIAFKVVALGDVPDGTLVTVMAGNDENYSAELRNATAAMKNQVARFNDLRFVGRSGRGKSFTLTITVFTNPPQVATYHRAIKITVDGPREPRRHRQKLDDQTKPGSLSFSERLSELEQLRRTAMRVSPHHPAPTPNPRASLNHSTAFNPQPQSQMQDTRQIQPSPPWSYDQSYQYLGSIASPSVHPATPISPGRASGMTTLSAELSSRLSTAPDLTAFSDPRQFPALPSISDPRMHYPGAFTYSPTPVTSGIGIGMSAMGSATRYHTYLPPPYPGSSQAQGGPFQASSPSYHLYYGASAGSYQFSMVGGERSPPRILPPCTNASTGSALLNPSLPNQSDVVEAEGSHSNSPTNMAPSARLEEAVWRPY
Sequence of Runt-related transcription factor 1 (Homo sapiens) + Core-binding factor subunit beta (Homo sapiens) (Q13951 whole entry, looked up): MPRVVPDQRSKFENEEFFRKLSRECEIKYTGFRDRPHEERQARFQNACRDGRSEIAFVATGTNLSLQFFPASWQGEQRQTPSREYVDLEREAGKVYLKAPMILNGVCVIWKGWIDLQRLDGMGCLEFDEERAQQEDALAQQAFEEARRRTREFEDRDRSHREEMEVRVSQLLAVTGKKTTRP

This test has as its target Runt-related transcription factor 1 (Homo sapiens) + Core-binding factor subunit beta (Homo sapiens) (UniProt Q01196+Q13951). The test can be described thus: qHTS Assay for Compounds Blocking the Interaction Between CBF-beta and RUNX1 for the Treatment of Acute Myeloid Leukemia: Hit Validation with Orthogonal Assay. The settings on record: CBFbeta-RUNX1 binding orthogonal assay, biochemical; series mostly up to 41 µM. The source says:
NIH Chemical Genomics Center [NCGC]
NIH Molecular Libraries Probe Production centers Network [MLPCN]
Assay Submitter (PI): Paul Liu
Core Binding Factor (CBF) abnormalities are associated with 20-25% of all acute myeloid leukemias (AML), of which 5-10% are further sub classified as acute myelomonocytic leukemia with eosinophilia, also known as M4Eo in the FAB classification scheme. This subtype of leukemia is usually associated with chromosome 16 inversion (p13:q22). Chromosome 16 inversion results in formation of the fusion oncogene CBFB-MYH11, which encodes the fusion protein CBF-beta-SMMHC.
It has been hypothesized that the interference of CBF-beta and RUNX1 binding could have therapeutic implications for patients with CBF mediated leukemias. We developed a CBF-beta and RUNX1 binding assay in AlphaScreenTM format and optimized it for high throughput screening to search for inhibitors. The goal of this project is to screen MLPCN's compound collection (MLSMR) for identifying the inhibitors of the interaction between CBF-beta and RUNX1 proteins as research probes. If these probes work well in the animal models, the ultimate goal of this project is to development a new drug treatment for this disease.
This assay can not be used to assess how apparent inhibitors interfere with protein binding, and whether inhibitors specifically bind to either protein. Disruption of this protein-protein interaction, through any mechanism, is the intended target activity.
The present data set was run to confirm the activity of hits from the primary screen using an orthogonal assay technology for measuring protein-protein interaction disruption.
A TR-FRET (time resolved fluorescence resonance energy transfer) assay was performed using the same assay buffer, protein concentrations and incubation times as described previously in the AlphaScreen assay, except that terbium (Tb+) labeled anti-his-antibody and XL665 linked streptavidin were used to capture the binding signal. The Tb+ labeled anti-his-antibody captures His(6)-CBF and XL665 linked streptavidin binds to biotin-RUNX1. The binding of RUNX1 to CBFbrings Tb+ and XL665 to proximity resulting in a TR-FRET signal. Briefly, in a white 384-well plate, 10 µl/well of mixture of biotin-RUNX1 and His(6)-CBFwere incubated with 10 µl/well buffer (positive control) or 10 µl/well compounds (negative control) for 20 min followed by an addition of 10 µl/well of Tb+ labeled anti-his(6)-antibody and XL665 linked streptavidin. After 90 min of incubation in the dark, the assay plate was measured in the Envision plate reader using TR-FRET detection mode. For the 1536-well plate format, 3 µl/well mixture of biotin-RUNX1 and His(6)-CBF (30 nM per protein) was incubated with 23 nl/well compound (dissolved in 100% DMSO) or the equivalent DMSO concentration (positive control) for 30 min followed by the addition of 1 µl/well of 0.44 ng Tb+ labeled anti-his(6)-antibody and 5 nM streptavodin-XL665. After 90 min of incubation, the assay plate was measured in the Envision plate reader.
The TR-FRET assay for detecting interaction between HIV-I Tat and […] was similarly performed with the recombinant full-length HIV-I Tat CLADE B and HIV-I Tat Biotin conjugated proteins supplied by Diatheva (Fano, Italy). Briefly, the His-CBF and Biotin-RUNX1 complex at a working concentration of 83.3 nM per protein were pre-incubated in assay buffer for 10 minutes on ice. Then HIV-I Tat or unlabeled CBF were added to reach final concentrations (Supplementary Figure 4b) and incubated for 5 minutes. Finally anti-His antibody and streptavidin-XL665 at a final concentration of 2.2 ng and 5 nM, respectively, were added to the plate, which was incubated for 1 hr prior to reading on the PerkinElmer Envision plate reader.
Keywords: MLSMR, MLPCN, NIH Roadmap, qHTS, NCGC, Core binding factor, CBF, CBF-beta, Acute myeloid leukemia
For orientation: qHTS replaces the single test concentration by a dilution series.
As to `O=C(CCl)NC1(C(F)(F)F)C(=O)Nc2c1c(=O)[nH]c(=O)n2-c1ccccc1` (stereo not drawn), the Potency entry is “inactive”. `CC(=O)Oc1cc2c3c(c1)/C(=C1/SC(=S)NC1=O)C(=O)N3C(C)(C)C=C2C`: the Potency entry was “inactive”. In the case of `O=C(CSc1nc2ccccc2n1Cc1ccccc1Cl)N/N=C/c1ccccc1C(=O)O`, the Potency entry is “inactive”.

As for `COc1ccc(/C=N/NC(=O)c2ccc(Br)cc2)cc1CN1CCOCC1`, the Potency entry was “inactive”.

Turning to `COc1ccccc1/C=C/C=NC1C(=O)N(c2ccccc2)[N+](C)=C1C` (stereo not drawn), the Potency entry is “inactive”. Take `C/C(=N\Nc1cccc(Cl)c1)C1(C)N(O)C(C)(C)C(c2ccco2)=[N+]1[O-]` (stereo not drawn): the Potency result is “inactive”. Take `NC(=O)c1ccc(NC(=O)COC(=O)/C=C/c2ccc3c(c2)OCO3)cc1`: the Potency result was “inactive”. Regarding `Cc1nc2ccc(NC(=S)N3CCOCC3)cc2nc1C`, the Potency is 12.6 µM (active).

In the case of `O=S(=O)(c1ccc(F)cc1F)N1CCCN(c2ccc(C(F)(F)F)cn2)CC1`, the Potency result is “inactive”. `COc1ccccc1N1C(=O)[C@@H]2[C@H](C1=O)[C@H](C(=O)c1ccc(OC(C)=O)cc1)N1N=CC=C[C@@H]21`: the Potency entry is “inactive”. Consider `COc1ccccc1C1CCN(C(=O)c2ccco2)CC1`, for which the Potency result was “inactive”. `COc1cccc2c1NC(C(=O)O)C1CC=CC21` (stereo not drawn): the Potency is 7.94 µM (active). Regarding `COc1ccc(C(=O)CN2CCN(c3cc(C)nc4ccccc34)CC2)cc1`, the Potency entry is “inactive”. On to `O=C(O)c1cc(O)c2c(c1)[C@H]([C@H]1c3cc(C(=O)O)cc(O)c3C(=O)c3c(O[C@@H]4OC(CO)C(O)C(O)C4O)cccc31)c1cccc(O[C@@H]3OC(CO)C(O)C(O)C3O)c1C2=O` (stereo partly drawn), for which the Potency was 2.51 µM (active). The same measure for `CC(C)Cn1nc(NC(=O)c2cccs2)c2cc3ccccc3nc21`: “inactive”. Turning to `CC(=O)N1N=C2c3ccccc3CCC2C1c1cccs1` (stereo not drawn), the Potency result is “inactive”. Then `Fc1c(CSC(=S)N2CCOCC2)cccc1CSC(=S)N1CCOCC1`, with “inactive”; and `Oc1ccccc1/C=N/Nc1nn[nH]n1`, with “inactive”; and `COc1ccc(C(=O)NC(=S)Nc2ccc(CN3CCOCC3)cc2)cc1`, with “inactive”.

Consider `COc1ccc(/C=C/C(=O)Oc2cc(O)cc(O)c2)cc1`, for which the Potency result was “inactive”. For `CC(=O)c1sccc1NC(=O)c1ccccc1C(=O)O`, the Potency result was “inactive”. In the case of `CCCc1cc(=O)oc2c(CN(CC)CC)c(O)c(Cl)cc12`, the Potency entry is “inactive”. On to `Cc1cc(C)c(OCC(=O)N(Cc2ccc(N(C)C)cc2)C2CCS(=O)(=O)C2)c(C)c1` (stereo not drawn), for which the Potency result is “inactive”. In the case of `CC(C)Nc1cc(C(C)(C)C)nc2c(-c3ccccc3)cnn12`, the Potency entry is “inactive”. For `O=C(O)C1Nc2c(O)cccc2C2C=CCC12` (stereo not drawn), the Potency is 3.55 µM (active).

In the case of `O=C(O)C1=CC(=C(c2ccc(O)c(C(=O)O)c2)c2ccc(O)c(C(=O)O)c2)C=CC1=O`, the Potency was 7.94 µM (active).

Consider `CCN(CC)c1ncc(C#N)c(N)n1`, for which the Potency entry was “inactive”.

`CC(C)(O)P(=O)(O)CCc1ccccc1`: the Potency entry was “inactive”. `CCOC(=O)C1=C(C)N(CC(C)C)C(=O)/C1=C\c1cccs1`: the Potency result is “inactive”.

For `COc1cscc1C(=O)O`, the Potency result is “inactive”.

`O=C1COc2cccnc2N1`: the Potency result is “inactive”. The same measure for `CN(C)c1ccc(NC(=O)Nc2csc3ccccc23)cc1`: “inactive”; for `OCCNc1nc2ccccc2nc1NCCO`: “inactive”. Turning to `CN(C)c1cc(-c2ccc(Cl)cc2Cl)oc(=O)c1Cl`, the Potency entry is “inactive”. On to `Cc1cc(-c2ccccc2C(=O)Nc2ccccc2O)on1`, for which the Potency entry was “inactive”. In the case of `CCOc1nsc(OCC)n1`, the Potency result is “inactive”.

On to `O=C(O)CC(CCc1ccccc1)OC1OC(CO)C(O)C(O)C1O` (stereo not drawn), for which the Potency result is “inactive”. Turning to `CC(C)(C)C(=O)Nc1ccccc1C(=O)NCc1cccnc1`, the Potency entry was “inactive”. Then `COc1ccc2[nH]c(C(=O)N3CCCN(Cc4ccc(F)cc4)CC3)cc2c1`, with “inactive”; and `Cc1nnc(NC(=O)c2ccccc2NC(=O)c2ccccc2)s1`, with “inactive”; and `Cn1ncc(Br)c1N1C(=O)CCC1=O`, with “inactive”. Take `COC(=O)/C(=C\Nc1ccc(Oc2ccc(F)cc2F)nc1)NC(=O)c1ccccc1`: the Potency result was “inactive”. Take `Clc1ccc(C2=Nn3c(Cn4nnc5ccccc54)nnc3SC2)cc1`: the Potency result was “inactive”. Then `Cc1cc(O)c(C=O)c2c1C(=O)Oc1c(COC(=O)/C=C/C(=O)O)c(O)c(C(=O)O)c(C)c1O2`, with 28.2 µM (active); and `COc1ccc(NC(=O)Nc2nc3ccccc3s2)cc1`, with “inactive”; and `CC(=O)c1ccc(S(=O)(=O)N2Cc3ccccc3CC2C(=O)O)cc1` (stereo not drawn), with “inactive”. `Cc1cc(NC(=O)CN2CCOCC2)n(-c2ccccc2)n1`: the Potency result is “inactive”.

Consider `COc1cc(/C=C/c2nc3ccc([N+](=O)[O-])cc3s2)ccc1OCC(=O)O`, for which the Potency entry is “inactive”. On to `COc1cccc(/C=N/NC(=O)c2cnccn2)c1OC`, for which the Potency result is “inactive”.

Consider `COc1ccc(C2=NOC(CNC(=S)N3CCOCC3)C2)cc1` (stereo not drawn), for which the Potency result was “inactive”.

Consider `O=C(O)c1ccccc1C(=O)Nc1ccc(-n2ccc(C(F)(F)F)n2)cc1`, for which the Potency entry is “inactive”.

For the compound `COC(=O)c1ccccc1N=Nc1c(C)noc1C`, the Potency result is “inactive”. `CCC(C)c1ccc(OCc2ccc(C(=O)OC)o2)cc1` (stereo not drawn): the Potency entry was “inactive”. Take `COc1cccc(N/C(=N/C(=S)Nc2ccc(C)cc2C)Nc2nc(C)cc(C)n2)c1`: the Potency result was “inactive”.

Regarding `CCNC(=S)Nc1ccc(NC(=O)c2ccccc2O)cc1`, the Potency entry is “inactive”. Turning to `NS(=O)(=O)c1ccc(Sc2ccccn2)c([N+](=O)[O-])c1`, the Potency result was “inactive”.

`CC(C)NC(=O)NNC(=O)Cn1nnc(-c2cccc(Cl)c2Cl)n1`: the Potency entry is “inactive”. Then `C(=C\c1nccc2c1[nH]c1ccccc12)/c1ccccc1`, with “inactive”; and `Cc1nc2ccccc2nc1N1CCCC1`, with “inactive”; and `Cn1cccc1/C=C1\SC(=S)N(NC(=O)c2ccc(F)cc2)C1=O`, with “inactive”. Take `CCc1sc(N)nc1-c1ccccc1`: the Potency entry is “inactive”. Then `CCc1nc2ccccc2nc1N1CCN(S(=O)(=O)c2ccc(Cl)cc2)CC1`, with “inactive”; and `Cc1cccc(C)c1NC(=S)N1CCOCC1`, with “inactive”. In the case of `CN(C)c1nc(-c2ccccn2)nnc1-c1ccccc1`, the Potency was 22.4 µM (active). For `CC(=O)Nc1ccc(NS(=O)(=O)c2ccc(C)cc2)cc1[N+](=O)[O-]`, the Potency result was “inactive”. Consider `c1ccc(C2=Nn3c(Cn4nnc5ccccc54)nnc3SC2)cc1`, for which the Potency entry is “inactive”. Regarding `Fc1ccc(C(CCNCc2cccs2)c2ccco2)cc1` (stereo not drawn), the Potency result is “inactive”. For `CC(=O)Nc1cccc(OCCCNC(=O)c2cccc3ccccc23)c1`, the Potency entry is “inactive”. With `COc1ccccc1/C=C/C=N/n1c(-c2ccccn2)n[nH]c1=S`, the Potency entry is “inactive”. Take `c1ccc(-c2n[nH]c(-c3ccccn3)n2)nc1`: the Potency entry is “inactive”. With `COc1cc(C(=O)NC(=S)Nc2ccc3c(c2)OCO3)cc(OC)c1OC`, the Potency result was “inactive”.

Take `c1ccc(-c2nnc(-c3ccccn3)nc2NC2CCCCC2)cc1`: the Potency entry was “inactive”. Take `Cn1ncc2c(c(SCc3ccc(Cl)cc3Cl)nn2C)c1=O`: the Potency entry is “inactive”.

Source of the values: PubChem BioAssay AID504375 (National Center for Advancing Translational Sciences (NCATS), 2011).
